Experimental data published in PubChem BioAssay AID743314 (Broad Institute, 2014).
Measured potencies and affinities stand elsewhere. Inconclusive results are not listed. Activity calls are given as the source filed them.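 How the source made its calls: active means fitted half-maximal concentration no higher than twice the top tested dose, in every repeat run; inconclusive means repeat runs disagree, poor fit, or flat partial inhibition; inactive means the rest.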

Molecular target: Endoplasmic reticulum aminopeptidase 1 (Homo sapiens) (UniProt Q9NZ08)
Sequence (Q9NZ08 whole entry, looked up): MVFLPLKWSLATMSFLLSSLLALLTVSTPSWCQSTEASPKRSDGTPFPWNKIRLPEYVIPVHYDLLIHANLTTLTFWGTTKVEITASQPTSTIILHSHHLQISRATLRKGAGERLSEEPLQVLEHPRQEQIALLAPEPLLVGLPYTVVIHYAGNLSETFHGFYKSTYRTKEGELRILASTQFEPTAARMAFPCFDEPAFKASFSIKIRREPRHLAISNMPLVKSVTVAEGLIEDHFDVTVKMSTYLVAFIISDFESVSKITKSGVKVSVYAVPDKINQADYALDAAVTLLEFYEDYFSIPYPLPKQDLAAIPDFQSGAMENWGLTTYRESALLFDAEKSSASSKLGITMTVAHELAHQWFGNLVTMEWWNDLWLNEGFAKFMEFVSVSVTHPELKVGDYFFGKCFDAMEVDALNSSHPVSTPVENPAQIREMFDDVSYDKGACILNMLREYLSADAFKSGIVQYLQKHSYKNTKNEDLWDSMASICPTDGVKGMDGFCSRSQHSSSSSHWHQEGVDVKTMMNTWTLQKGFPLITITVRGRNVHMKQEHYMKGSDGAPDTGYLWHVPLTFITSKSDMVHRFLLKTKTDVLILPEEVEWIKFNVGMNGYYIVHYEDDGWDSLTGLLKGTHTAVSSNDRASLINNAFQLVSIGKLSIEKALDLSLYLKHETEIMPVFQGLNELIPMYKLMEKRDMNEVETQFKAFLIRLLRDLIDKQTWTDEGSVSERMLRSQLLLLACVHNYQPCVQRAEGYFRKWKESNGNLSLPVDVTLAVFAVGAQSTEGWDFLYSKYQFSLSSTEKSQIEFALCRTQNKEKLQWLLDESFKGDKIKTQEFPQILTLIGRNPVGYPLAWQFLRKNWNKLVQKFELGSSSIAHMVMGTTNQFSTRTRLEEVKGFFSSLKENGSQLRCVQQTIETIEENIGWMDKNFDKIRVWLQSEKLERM
Experiment: inhibition of human ERAP1 enzyme activity – biochemical, cherry-pick, set 2, plate reader, dose response (AID 743314)
Settings: Recombinant ERAP1, Leu-AMC fluorescence, 60 min; series mostly up to 11 µM

outcome, inactive:
C[C@@H]1CN([C@H](C)CO)C(=O)c2cccc(NS(=O)(=O)c3ccc(Cl)cc3)c2O[C@@H]1CN(C)C(=O)Nc1ccccc1, C[C@H]1CCCCO[C@@H](CN(C)C)[C@@H](C)CN([C@@H](C)CO)C(=O)c2cc(NS(=O)(=O)c3ccc(Cl)cc3)ccc2O1, COc1ccc(CN(C)C[C@H]2Oc3c(NC(=O)NC4CCCCC4)cccc3C(=O)N([C@@H](C)CO)C[C@H]2C)cc1, O=c1cc(CN2CCOCC2)c2cc(Cl)c(O)cc2o1, CCCCCCc1c(C)c2ccc(OCC(=O)N[C@@H](Cc3ccccc3)C(=O)O)cc2oc1=O, CN1CCN(S(=O)(=O)c2cccc(C(=O)Nc3cc(Cl)ccc3N3CCOCC3)c2)CC1, Cc1nc2ccc(NC(=O)c3ccc(=O)[nH]c3)cc2s1, C[C@H]1CCCCO[C@H](CN(C)C)[C@@H](C)CN([C@@H](C)CO)C(=O)c2cc(NS(=O)(=O)c3ccc(Cl)cc3)ccc2O1, C/C=C/c1ccc([C@H]2[C@@H](CO)N(CC3CCOCC3)C23CN(S(=O)(=O)CC)C3)cc1, C[C@H]1CN([C@@H](C)CO)C(=O)CCCn2cc(nn2)CO[C@@H]1CN(C)Cc1ccccc1, CC(C)C(NC(=O)CCNC(=O)c1ccc([N+](=O)[O-])cc1)c1nc2ccccc2[nH]1 (stereo not drawn), O=C(C[C@@H]1CC[C@@H]2[C@H](COC[C@@H](O)CN2C(=O)Cc2ccccc2)O1)NC1CCC1, O=C(CSc1nnc2ccc(-c3ccc(F)cc3)nn12)N1CCCC1, c1ccc(Nc2nc(NCC3CCCO3)c3ccccc3n2)cc1 (stereo not drawn), C[C@@H]1CN([C@@H](C)CO)C(=O)c2cccc(NC(=O)c3cnccn3)c2O[C@H]1CN(C)Cc1ccc(Cl)c(Cl)c1, CCOC(=O)N1CCc2c(sc(NC(=O)c3ccc(S(=O)(=O)N4CCCC4)cc3)c2C#N)C1, C[C@@H]1CN([C@H](C)CO)C(=O)c2cc(NC(=O)CCN3CCOCC3)ccc2O[C@@H]1CN(C)S(=O)(=O)c1ccccc1, Cc1noc(C)c1NC(=O)N(C)C[C@H]1Oc2c(NC(=O)Nc3ccc(F)cc3)cccc2C(=O)N([C@H](C)CO)C[C@H]1C, C[C@H]1CCCCO[C@@H](CN(C)S(=O)(=O)c2cn(C)cn2)[C@@H](C)CN([C@@H](C)CO)C(=O)c2cc(NC(=O)Nc3ccccc3)ccc2O1, COc1ccc(S(=O)(=O)N(C)C[C@H]2Oc3ccc(N(C)C)cc3CC(=O)N([C@H](C)CO)C[C@H]2C)cc1, Cc1cccc2sc(N(CCCN(C)C)C(=O)c3ccc4ncsc4c3)nc12, O=S(=O)(Nc1cccc(-c2cn3c(n2)SCC3)c1)c1ccccc1, C=CCn1nnnc1SCC(=O)Nc1cccc(C(F)(F)F)c1, CN(C)C(=O)[C@H]1[C@H](CO)[C@H]2Cn3c(cccc3=O)[C@@H]1N2CC1CCCC1, O=C(CSc1nc2ccccc2c(=O)n1-c1ccccc1)NCC1CCCO1 (stereo not drawn), O=C(CSc1n[nH]c(-c2cccs2)n1)NC1CCS(=O)(=O)C1 (stereo not drawn), O=C(c1ccccc1)N1CC(=O)N2[C@H](CO)[C@@H](c3ccc(-c4ccccc4)cc3)[C@H]2C1, CCOc1ccccc1-n1nnnc1SCC(=O)NC(=O)Cc1ccccc1, C[C@@H]1CN([C@H](C)CO)C(=O)Cc2cc(NC(=O)Nc3cccc4ccccc34)ccc2O[C@H]1CN(C)Cc1ccc(C(=O)O)cc1, Cn1c(=O)[nH]c(=O)c2c1[nH]c(=S)n2Cc1ccccc1, COc1ccc(-c2cc(=O)oc3cc(OC(C)C(=O)NC(Cc4c[nH]c5ccc(O)cc45)C(=O)O)ccc23)cc1 (stereo not drawn), COc1ccc(CCOC(=O)CNC(=O)c2ccc(Cl)cc2Cl)cc1, CC(=O)Nc1ccc2nc(NC(=O)CN3CCOCC3)sc2c1, O=C(CNC(=O)OCc1ccccc1)Nc1ccc(F)cc1, CCN(CC)C(=O)c1ncn(C)c1C(=O)N(CC)CC, O=S(=O)(O)c1ccc(N2N=C(c3ccccc3)CC2c2ccccc2)cc1 (stereo not drawn), CCc1c(C)c2cc(Cl)c(O)c(CN3CCCC3)c2oc1=O, Cc1cc(Br)ccc1NC(=O)CN(C)C(=O)Cn1c(=O)cnc2ccccc21
